According to PubChem BioAssay AID1159580 (chemical genetic matrix, 2015):
Values joined by “and” are separate entries in the source; they are usually repeats but may differ in a detail not shown here. Equal values may be shown once. The whole screen tested about 5,500 compounds, of which about 2,000 (36%) were called active. About 18% were inconclusive and are not listed. Cut-off read from the data, not from the text of the source: active = normalized growth mostly below about 0.91 (no sharp cut-off); inconclusive = no clear call, values can overlap the other calls; inactive = mostly above about 0.92. Some of the results follow.

Assay: chemical genetic growth profiling, strain panel (AID 1159580);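 note: tested at 20 µM; growth read once vehicle control cultures reached saturation at 30 °C; 1 = growth at the plate median or of vehicle wells; lower values mean less growth of the strain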
Conditions: growth OD

Measured: normalized growth

O=C1CCC(N2C(=O)c3ccccc3C2=O)C(=O)N1 (stereo unspecified)
inactive: S. cerevisiae deletion strains, locus YJR075W, strain HOC1, hits give low values 0.972 and 1.02 | S. cerevisiae deletion strains, locus YKL009W, strain mrt4, hits give low values 1.03 | S. cerevisiae deletion strains, locus YKL068W, hits give low values 0.997 | S. cerevisiae deletion strains, locus YKL085W, strain MDH1 (second series), hits give low values 1.03 | S. cerevisiae deletion strains, locus YKL085W, strain MDH1, hits give low values 1.03 | S. cerevisiae deletion strains, locus YKL160W, strain elf1, hits give low values 1 | S. cerevisiae deletion strains, locus YKL190W, strain CNB1, hits give low values 1.02 | S. cerevisiae deletion strains, locus YKR001C, strain vps1, hits give low values 0.969 | S. cerevisiae deletion strains, locus YKR026C, strain gcn3, hits give low values 1.02 | S. cerevisiae deletion strains, locus YKR091W, strain srl3, hits give low values 1.02 | S. cerevisiae deletion strains, locus YLL001W, strain dnm1, hits give low values 1.04 | S. cerevisiae deletion strains, locus YLL026W, hits give low values 1.01 | S. cerevisiae deletion strains, locus YLL041C, strain sdh2, hits give low values 1.03 | S. cerevisiae deletion strains, locus YLR027C, strain aat2, hits give low values 1 | S. cerevisiae deletion strains, locus YLR039C, strain RIC1, hits give low values 1.03 | S. cerevisiae deletion strains, locus YLR058C, strain SHM2, hits give low values 1.01 | S. cerevisiae deletion strains, locus YLR102C, strain apc9, hits give low values 0.991 | S. cerevisiae deletion strains, locus YLR113W, strain HOG1, hits give low values 0.971 | S. cerevisiae deletion strains, locus YLR221C, strain rsa3, hits give low values 1.03 | S. cerevisiae deletion strains, locus YLR258W, strain gsy2, hits give low values 1.02 | S. cerevisiae deletion strains, locus YLR262C, strain YPT6 (second series), hits give low values 1.02 | S. cerevisiae deletion strains, locus YLR262C, strain YPT6, hits give low values 1.05 | S. cerevisiae deletion strains, locus YLR268W, strain sec22, hits give low values 0.985 | S. cerevisiae deletion strains, locus YLR320W, strain mms22, hits give low values 1.03 | S. cerevisiae deletion strains, locus YLR330W, strain CHS5, hits give low values 1 | S. cerevisiae deletion strains, locus YLR342W, strain FKS1 (second series), hits give low values 0.991 | S. cerevisiae deletion strains, locus YLR342W, strain FKS1, hits give low values 1.01 | S. cerevisiae deletion strains, locus YLR357W, strain rsc2, hits give low values 0.997 | S. cerevisiae deletion strains, locus YLR370C, strain arc18, hits give low values 1.03 | S. cerevisiae deletion strains, locus YLR371W, strain rom2, hits give low values 0.983 | S. cerevisiae deletion strains, locus YLR384C, strain iki3, hits give low values 1.03 | S. cerevisiae deletion strains, locus YLR418C, strain cdc73, hits give low values 0.977 | S. cerevisiae deletion strains, locus YML016C, strain PPZ1, hits give low values 1.01 | S. cerevisiae deletion strains, locus YML032C, strain rad52, hits give low values 0.979 | S. cerevisiae deletion strains, locus YML120C, strain ndi1, hits give low values 1.04 | S. cerevisiae deletion strains, locus YML124C, strain tub3, hits give low values 0.988 | S. cerevisiae deletion strains, locus YMR058W, strain fet3, hits give low values 1.02 | S. cerevisiae deletion strains, locus YMR078C, strain ctf18, hits give low values 0.998 | S. cerevisiae deletion strains, locus YMR125W, strain sto1, hits give low values 1.01 | S. cerevisiae deletion strains, locus YMR129W, hits give low values 1.02 | S. cerevisiae deletion strains, locus YMR205C, strain PFK2, hits give low values 1.01 | S. cerevisiae deletion strains, locus YMR223W, strain ubp8, hits give low values 0.981 | S. cerevisiae deletion strains, locus YMR231W, strain pep5, hits give low values 1.01 | S. cerevisiae deletion strains, locus YMR263W, strain SAP30, hits give low values 1.02 and 1 | S. cerevisiae deletion strains, locus YMR307W, strain GAS1, hits give low values 1.01 and 0.996 | S. cerevisiae deletion strains, locus YNL067W, strain RPL9B, hits give low values 1.02 | S. cerevisiae deletion strains, locus YNL071W, strain lat1, hits give low values 1.03 | S. cerevisiae deletion strains, locus YNL128W, strain TEP1, hits give low values 1.02 | S. cerevisiae deletion strains, locus YNL153C, strain GIM3, hits give low values 1.02 | S. cerevisiae deletion strains, locus YNL175C, strain NOP13, hits give low values 0.997 | S. cerevisiae deletion strains, locus YNL183C, strain NPR1, hits give low values 0.927 | S. cerevisiae deletion strains, locus YNL197C, strain WHI3, hits give low values 0.986 | S. cerevisiae deletion strains, locus YNL209W, strain ssb2, hits give low values 1.02 | S. cerevisiae deletion strains, locus YNL224C, strain SQS1, hits give low values 0.991 | S. cerevisiae deletion strains, locus YNL233W, strain BNI4, hits give low values 1.02 | S. cerevisiae deletion strains, locus YNL248C, strain rpa49, hits give low values 0.957 | S. cerevisiae deletion strains, locus YNL250W, strain rad50, hits give low values 1 | S. cerevisiae deletion strains, locus YNL271C, strain bni1, hits give low values 0.986 | S. cerevisiae deletion strains, locus YNL298W, strain CLA4, hits give low values 1 | S. cerevisiae deletion strains, locus YNL307C, strain MCK1, hits give low values 0.987 | S. cerevisiae deletion strains, locus YNL322C, strain KRE1 (second series), hits give low values 1.02 | S. cerevisiae deletion strains, locus YNL322C, strain KRE1, hits give low values 1.01 | S. cerevisiae deletion strains, locus YNR049C, strain mso1, hits give low values 1.01 | S. cerevisiae deletion strains, locus YNR052C, strain pop2, hits give low values 0.991 | S. cerevisiae deletion strains, locus YOL006C, strain TOP1, hits give low values 1.01 | S. cerevisiae deletion strains, locus YOL012C, strain htz1 0.819 | S. cerevisiae deletion strains, locus YOL147C, strain pex11, hits give low values 0.989 | S. cerevisiae deletion strains, locus YOR001W, strain rrp6, hits give low values 1.01 | S. cerevisiae deletion strains, locus YOR061W, strain CKA2, hits give low values 1.02 | S. cerevisiae deletion strains, locus YOR069W, strain VPS5, hits give low values 1.01 | S. cerevisiae deletion strains, locus YOR070C, strain gyp1, hits give low values 1.02 | S. cerevisiae deletion strains, locus YOR080W, strain dia2, hits give low values 1.02 | S. cerevisiae deletion strains, locus YOR083W, strain WHI5 (second series), hits give low values 1.01 | S. cerevisiae deletion strains, locus YOR083W, strain WHI5, hits give low values 1.01 | S. cerevisiae deletion strains, locus YOR106W, strain vam3, hits give low values 1.01 | S. cerevisiae deletion strains, locus YOR136W, strain idh2, hits give low values 0.981 | S. cerevisiae deletion strains, locus YOR144C, strain elg1, hits give low values 0.998 | S. cerevisiae deletion strains, locus YOR184W, strain ser1, hits give low values 0.981 | S. cerevisiae deletion strains, locus YOR231W, strain MKK1, hits give low values 0.976 | S. cerevisiae deletion strains, locus YOR265W, strain rbl2, hits give low values 1.01 | S. cerevisiae deletion strains, locus YOR270C, strain vph1, hits give low values 1.04 | S. cerevisiae deletion strains, locus YOR290C, strain snf2, hits give low values 1.01 | S. cerevisiae deletion strains, locus YOR316C, strain cot1, hits give low values 0.997 | S. cerevisiae deletion strains, locus YPL051W, strain arl3, hits give low values 1 | S. cerevisiae deletion strains, locus YPL055C, strain LGE1, hits give low values 1.05 | S. cerevisiae deletion strains, locus YPL078C, strain atp4, hits give low values 1.01 | S. cerevisiae deletion strains, locus YPL106C, strain sse1, hits give low values 1.03 | S. cerevisiae deletion strains, locus YPL240C, strain hsp82, hits give low values 1.02 | S. cerevisiae deletion strains, locus YPL241C, strain CIN2, hits give low values 1.01 | S. cerevisiae deletion strains, locus YPL256C, strain CLN2, hits give low values 0.968 | S. cerevisiae deletion strains, locus YPR119W, strain clb2, hits give low values 0.979 | S. cerevisiae deletion strains, locus YPR141C, strain kar3, hits give low values 0.988 | S. cerevisiae deletion strains, locus YPR163C, strain tif3, hits give low values 0.998 | S. cerevisiae deletion strains, locus YPR167C, strain met16, hits give low values 0.99 | S. cerevisiae deletion strains, strain wtn01, hits give low values 0.983 | S. cerevisiae strains, strain wild type, hits give low values 1.01
